How the values were obtained:
Assay in all cases: Spec-seq (native PAGE EMSA with sequencing of bound and unbound); 25 mM Tris-HCl pH 7.4, 150 mM KCl, 5 mM MgCl2, 10% glycerol, 1 mM DTT, 40 ng/uL salmon sperm DNA; 400 nM Cas12a, 480 nM crRNA, 50 nM library, 37 C 1 h; native PAGE at room temperature; high values mean tight binding
Details in all cases: protein: recombinant
[1] = biological target: dAsCas12a S542R (Acidaminococcus sp., UniProt U2UMQ6 1-1307, S542R;D908A;E993A;D1235A)
[2] = biological target: d-enCas12a (Acidaminococcus sp., UniProt U2UMQ6 1-1307, E174R;S542R;K548R;D908A;E993A;D1235A)
[3] = biological target: d-enCas12a-Ultra (Acidaminococcus sp., UniProt U2UMQ6 1-1307, E174R;S542R;K548R;M537R;F870L;D908A;E993A;D1235A)
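Note: relative affinity from the bound to unbound sequence frequency ratio in Spec-seq.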

Row | Binder | binding signal [1] [lnKA] | binding signal [2] [lnKA] | binding signal [3] [lnKA]
1 | GACT (dsDNA) DNA 1: GCTATCTAGTGCTCAGTACGCACTGGACTAGGAAACTTCTGGCAGGACCAGGTCATGAGATCGGAAGAGCACACGTCTGAACTCCAGTCA DNA 2: TGACTGGAGTTCAGACGTGTGCTCTTCCGATCTCATGACCTGGTCCTGCCAGAAGTTTCCTAGTCCAGTGCGTACTGAGCACTAGATAGC RNA: AAUUUCUACUCUUGUAGAUAGGAAACUUCUGGCAGGACC | -8.65 | -5.63 | -3.01
2 | GCAT (dsDNA) DNA 1: GCTATCTAGTGCTCAGTACGCACTGGCATAGGAAACTTCTGGCAGGACCAGGTCATGAGATCGGAAGAGCACACGTCTGAACTCCAGTCA DNA 2: TGACTGGAGTTCAGACGTGTGCTCTTCCGATCTCATGACCTGGTCCTGCCAGAAGTTTCCTATGCCAGTGCGTACTGAGCACTAGATAGC RNA: AAUUUCUACUCUUGUAGAUAGGAAACUUCUGGCAGGACC | -8.69 | -5.86 | -3.45
3 | GAGT (dsDNA) DNA 1: GCTATCTAGTGCTCAGTACGCACTGGAGTAGGAAACTTCTGGCAGGACCAGGTCATGAGATCGGAAGAGCACACGTCTGAACTCCAGTCA DNA 2: TGACTGGAGTTCAGACGTGTGCTCTTCCGATCTCATGACCTGGTCCTGCCAGAAGTTTCCTACTCCAGTGCGTACTGAGCACTAGATAGC RNA: AAUUUCUACUCUUGUAGAUAGGAAACUUCUGGCAGGACC | -8.58 | -5.78 | -3.48
4 | GCAC (dsDNA) DNA 1: GCTATCTAGTGCTCAGTACGCACTGGCACAGGAAACTTCTGGCAGGACCAGGTCATGAGATCGGAAGAGCACACGTCTGAACTCCAGTCA DNA 2: TGACTGGAGTTCAGACGTGTGCTCTTCCGATCTCATGACCTGGTCCTGCCAGAAGTTTCCTGTGCCAGTGCGTACTGAGCACTAGATAGC RNA: AAUUUCUACUCUUGUAGAUAGGAAACUUCUGGCAGGACC | -8.62 | -5.82 | -3.32
5 | GCCG (dsDNA) DNA 1: GCTATCTAGTGCTCAGTACGCACTGGCCGAGGAAACTTCTGGCAGGACCAGGTCATGAGATCGGAAGAGCACACGTCTGAACTCCAGTCA DNA 2: TGACTGGAGTTCAGACGTGTGCTCTTCCGATCTCATGACCTGGTCCTGCCAGAAGTTTCCTCGGCCAGTGCGTACTGAGCACTAGATAGC RNA: AAUUUCUACUCUUGUAGAUAGGAAACUUCUGGCAGGACC | -6.59 | -5.48 | -1.86
6 | GGCA (dsDNA) DNA 1: GCTATCTAGTGCTCAGTACGCACTGGGCAAGGAAACTTCTGGCAGGACCAGGTCATGAGATCGGAAGAGCACACGTCTGAACTCCAGTCA DNA 2: TGACTGGAGTTCAGACGTGTGCTCTTCCGATCTCATGACCTGGTCCTGCCAGAAGTTTCCTTGCCCAGTGCGTACTGAGCACTAGATAGC RNA: AAUUUCUACUCUUGUAGAUAGGAAACUUCUGGCAGGACC | -8.26 | -4.74 | -1.64
7 | GCCC (dsDNA) DNA 1: GCTATCTAGTGCTCAGTACGCACTGGCCCAGGAAACTTCTGGCAGGACCAGGTCATGAGATCGGAAGAGCACACGTCTGAACTCCAGTCA DNA 2: TGACTGGAGTTCAGACGTGTGCTCTTCCGATCTCATGACCTGGTCCTGCCAGAAGTTTCCTGGGCCAGTGCGTACTGAGCACTAGATAGC RNA: AAUUUCUACUCUUGUAGAUAGGAAACUUCUGGCAGGACC | -5 | -2.96 | -0.56
8 | GAGC (dsDNA) DNA 1: GCTATCTAGTGCTCAGTACGCACTGGAGCAGGAAACTTCTGGCAGGACCAGGTCATGAGATCGGAAGAGCACACGTCTGAACTCCAGTCA DNA 2: TGACTGGAGTTCAGACGTGTGCTCTTCCGATCTCATGACCTGGTCCTGCCAGAAGTTTCCTGCTCCAGTGCGTACTGAGCACTAGATAGC RNA: AAUUUCUACUCUUGUAGAUAGGAAACUUCUGGCAGGACC | -8.89 | -5.66 | -3.45
9 | GCGT (dsDNA) DNA 1: GCTATCTAGTGCTCAGTACGCACTGGCGTAGGAAACTTCTGGCAGGACCAGGTCATGAGATCGGAAGAGCACACGTCTGAACTCCAGTCA DNA 2: TGACTGGAGTTCAGACGTGTGCTCTTCCGATCTCATGACCTGGTCCTGCCAGAAGTTTCCTACGCCAGTGCGTACTGAGCACTAGATAGC RNA: AAUUUCUACUCUUGUAGAUAGGAAACUUCUGGCAGGACC | -8.52 | -5.91 | -3.51
10 | GAGG (dsDNA) DNA 1: GCTATCTAGTGCTCAGTACGCACTGGAGGAGGAAACTTCTGGCAGGACCAGGTCATGAGATCGGAAGAGCACACGTCTGAACTCCAGTCA DNA 2: TGACTGGAGTTCAGACGTGTGCTCTTCCGATCTCATGACCTGGTCCTGCCAGAAGTTTCCTCCTCCAGTGCGTACTGAGCACTAGATAGC RNA: AAUUUCUACUCUUGUAGAUAGGAAACUUCUGGCAGGACC | -8.75 | -5.9 | -3.51
11 | GGAA (dsDNA) DNA 1: GCTATCTAGTGCTCAGTACGCACTGGGAAAGGAAACTTCTGGCAGGACCAGGTCATGAGATCGGAAGAGCACACGTCTGAACTCCAGTCA DNA 2: TGACTGGAGTTCAGACGTGTGCTCTTCCGATCTCATGACCTGGTCCTGCCAGAAGTTTCCTTTCCCAGTGCGTACTGAGCACTAGATAGC RNA: AAUUUCUACUCUUGUAGAUAGGAAACUUCUGGCAGGACC | -8.88 | -5.71 | -3.48
12 | GGAC (dsDNA) DNA 1: GCTATCTAGTGCTCAGTACGCACTGGGACAGGAAACTTCTGGCAGGACCAGGTCATGAGATCGGAAGAGCACACGTCTGAACTCCAGTCA DNA 2: TGACTGGAGTTCAGACGTGTGCTCTTCCGATCTCATGACCTGGTCCTGCCAGAAGTTTCCTGTCCCAGTGCGTACTGAGCACTAGATAGC RNA: AAUUUCUACUCUUGUAGAUAGGAAACUUCUGGCAGGACC | -8.47 | -5.75 | -3.35
13 | GCAG (dsDNA) DNA 1: GCTATCTAGTGCTCAGTACGCACTGGCAGAGGAAACTTCTGGCAGGACCAGGTCATGAGATCGGAAGAGCACACGTCTGAACTCCAGTCA DNA 2: TGACTGGAGTTCAGACGTGTGCTCTTCCGATCTCATGACCTGGTCCTGCCAGAAGTTTCCTCTGCCAGTGCGTACTGAGCACTAGATAGC RNA: AAUUUCUACUCUUGUAGAUAGGAAACUUCUGGCAGGACC | -8.35 | -6.02 | -3.32
14 | GGAG (dsDNA) DNA 1: GCTATCTAGTGCTCAGTACGCACTGGGAGAGGAAACTTCTGGCAGGACCAGGTCATGAGATCGGAAGAGCACACGTCTGAACTCCAGTCA DNA 2: TGACTGGAGTTCAGACGTGTGCTCTTCCGATCTCATGACCTGGTCCTGCCAGAAGTTTCCTCTCCCAGTGCGTACTGAGCACTAGATAGC RNA: AAUUUCUACUCUUGUAGAUAGGAAACUUCUGGCAGGACC | -8.39 | -5.85 | -3.43
15 | GCAA (dsDNA) DNA 1: GCTATCTAGTGCTCAGTACGCACTGGCAAAGGAAACTTCTGGCAGGACCAGGTCATGAGATCGGAAGAGCACACGTCTGAACTCCAGTCA DNA 2: TGACTGGAGTTCAGACGTGTGCTCTTCCGATCTCATGACCTGGTCCTGCCAGAAGTTTCCTTTGCCAGTGCGTACTGAGCACTAGATAGC RNA: AAUUUCUACUCUUGUAGAUAGGAAACUUCUGGCAGGACC | -8.78 | -5.83 | -3.42
16 | GCCT (dsDNA) DNA 1: GCTATCTAGTGCTCAGTACGCACTGGCCTAGGAAACTTCTGGCAGGACCAGGTCATGAGATCGGAAGAGCACACGTCTGAACTCCAGTCA DNA 2: TGACTGGAGTTCAGACGTGTGCTCTTCCGATCTCATGACCTGGTCCTGCCAGAAGTTTCCTAGGCCAGTGCGTACTGAGCACTAGATAGC RNA: AAUUUCUACUCUUGUAGAUAGGAAACUUCUGGCAGGACC | -7.86 | -5.97 | -2.67
17 | GGAT (dsDNA) DNA 1: GCTATCTAGTGCTCAGTACGCACTGGGATAGGAAACTTCTGGCAGGACCAGGTCATGAGATCGGAAGAGCACACGTCTGAACTCCAGTCA DNA 2: TGACTGGAGTTCAGACGTGTGCTCTTCCGATCTCATGACCTGGTCCTGCCAGAAGTTTCCTATCCCAGTGCGTACTGAGCACTAGATAGC RNA: AAUUUCUACUCUUGUAGAUAGGAAACUUCUGGCAGGACC | -8.54 | -5.99 | -3.45

Source: PMC8222333, “AsCas12a ultra nuclease facilitates the rapid generation of therapeutic cell medicines”
